Bioassay records as filed in PubChem.
Phagocyt inh: inhibitors of macrophage phagocytosis, primary screen, imaging, J774A.1 cells, IgG beads | J774A.1 macrophage IgG-bead phagocytosis | inhibition, % at 5 µM | 0.07% of 110,000 active | AID 1029, 2008;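 active = inhibition above the mean of the plate negative controls plus 5 SD, cut at about 13% in these data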;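 also: phagocytic index as fraction of beads internalized from green versus red external bead signal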
MRP reversal: reversal of MRP1-mediated doxorubicin resistance, primary screen, H69AR cells, doxorubicin co-treatment. H69AR cells + 2 uM doxorubicin, CellTiter-Glo, 72 h. differential viability (reversal), % at 10 µM. 0.04% of 85,000 active. AID 602, 2007;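 active = viability drop by adding the cancer drug above about 55%, with treated viability meeting a 40% cutoff, limit read from the data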;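 also: larger differential means the compound sensitizes cells more to doxorubicin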
MRP-1 activ: H69AR viability gain despite doxorubicin, primary screen, MRP-1 activator project, H69AR cells, CellTiter-Glo; 0.61% of 140,000 active; viability rescue; viability increase, % at 10 µM;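 active = viability gain under doxorubicin at or above a set limit, the compound median plus 3 SD, cut at about 4.7% in these data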;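 also: MRP-1 overexpressing cells given doxorubicin 25 µM after compound pretreatment; 18-22 h compound pretreatment then 72 h with doxorubicin before readout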
A number is an active result; - = inactive; . = not tested or not shown; [ ] = dose if it differs, or a comment. Sampled rows, rich in hits. Any-hit rate of the full collection: about 0.69%.

SMILES | Phagocyt inh | MRP reversal | MRP-1 activ
CCCCc1ccc(-c2nc(-c3ccncc3)no2)cc1 | - | - | -
Nc1ccc(C(=O)OCC(=O)N2CCc3ccccc3C2)cc1[N+](=O)[O-] | - | . | -
C=CCOC(=O)C1=C(C)N=C2SCCC(=O)N2C1c1cccs1 (centres undefined) | - | - | -
Cc1cccc(C)c1OC(=O)CN(c1ccc(Cl)cc1)S(C)(=O)=O | - | . | -
COc1ccc(C2CC(c3ccccc3)=NN2C(=O)COC(=O)c2cccnc2)cc1 (centres undefined) | - | . | -
CCn1c(CNC(=O)c2cccs2)n[nH]c1=S | - | . | -
CC(/C=C1\SC(=S)N(NC(=O)c2ccc(C)cc2)C1=O)=C\c1ccccc1 | . | . | -
CSc1nc(N)nc(SCC(=O)CC(=O)OC(C)C)c1C#N | 38.3[artifact] | - | -
O=C(CCc1ccc(S(=O)(=O)N2CCOCC2)cc1)N1CCN(Cc2ccc3c(c2)OCO3)CC1 | - | - | -
COc1ccc(/C(N)=N/O)cc1O | . | . | -
CCOC(=O)C1=C(C)N=C2SC(CC)C(=O)N2C1c1cccc(F)c1 (centres undefined) | - | - | 6.3
CCCC(=O)Nc1ccc2c(c1)c1ccccc1n2CC | - | . | -
CCC1SC2=NC(C)=C(C(=O)OC)C(c3cccs3)N2C1=O (centres undefined) | - | - | 5.5
Cc1ccc(NC(=O)COC(=O)c2cc(Cl)ccc2[N+](=O)[O-])cc1 | 24.2[artifact] | . | -
COc1ccc(CCCC(=O)NCc2ccccc2)cc1C | - | . | -
COCCn1c(=NC(=O)C(C)(C)C)sc2cc([N+](=O)[O-])ccc21 | - | . | -
CC(NC(=O)c1ccc(F)cc1)c1ccccc1 (centres undefined) | - | . | -
Cn1nc(C(F)(F)F)c2cc(NC(=O)OCc3ccc(F)cc3)sc21 | - | - | -
Cn1cc(Br)c(C(=O)NNC(=O)c2ccccc2)n1 | - | . | -
CC(C)(C)CNc1cc(N2CCCC2)ccc1[N+](=O)[O-] | . | . | 4.8
COc1cccc(/C=N/NC(=O)C(=O)NCc2ccco2)c1OC | - | . | -
O=C(NN1C(=O)/C(=C/c2cccnc2)SC1=S)C(c1ccccc1)c1ccccc1 | . | . | -
COC(=O)c1[nH]nc(C(=O)OC(C)(C)C)c1-c1ccccc1 | - | . | -
C/C(=N\Nc1cc(Cl)nc(C)n1)c1ccccc1 | . | . | -
O=C(CC1SC(=O)N(Cc2ccc(Cl)cc2)C1=O)Nc1nccs1 (centres undefined) | - | . | 12.2
SMILES | Phagocyt inh | MRP reversal | MRP-1 activ
O=C(CC1C(=O)N(c2ccccc2)C(=S)N1c1ccccc1)c1ccccc1 (centres undefined) | - | . | -
Cc1ccc(S(=O)(=O)NNc2ccccc2)c(C)c1 | - | . | -
CC1=[N+](C)N(c2ccccc2)C(=O)C1N=Cc1c(Cl)cccc1Cl (centres undefined) | . | . | -
COc1cccc(C(=O)NCc2ccc(-c3nc4ccccc4s3)cc2)c1 | - | . | -
Cc1ccc(C(=O)NC(C)c2ccc(F)cc2)cc1 (centres undefined) | - | . | 6.3
Cc1ccc(S(=O)(=O)NCC2CCC(C(=O)NCCCOC(C)C)CC2)cc1 (centres undefined) | - | - | -
O=C(CSCc1ccc(F)cc1)Nc1ccccc1 | - | . | -
Cc1cc(Cl)ccc1OCC(=O)OCC(=O)Nc1ccc(F)c([N+](=O)[O-])c1 | - | . | -
CCn1c(COc2ccc(Cl)cc2)nnc1SC1CCc2ccccc2C1=O (centres undefined) | - | . | 7.1
Cc1nc(/N=C(\N)NC(=O)c2ccccc2)nc2ccccc12 | - | . | -
C=CCc1c(C)nc(-c2ccccc2)nc1Nc1ccccc1O | - | . | -
O=C(NCCc1nc2ccccc2[nH]1)/C(=C/c1ccco1)NC(=O)c1ccc(Br)o1 | - | . | -
CN(C)/C=N/c1cc(=O)n(C)c(=O)n1Cc1ccccc1 | . | . | -
O=C(CCn1c(=O)[nH]c2ccsc2c1=O)N1CCN(c2cccc(Cl)c2)CC1 | - | - | -
O=C1c2ccccc2-c2nc3ccccc3n21 | . | - | 8.3
Nc1ccc(C(=O)OCC(=O)N2c3ccccc3Sc3ccccc32)cc1[N+](=O)[O-] | - | . | 8.7
COc1ccccc1/C=C1\CCCC2=C1Nc1nnnn1C2c1ccccc1OC (centres undefined) | . | . | -
Cc1ccc(-c2cc(-c3ccccc3)no2)c(O)c1 | - | . | 5.3
COc1cc([N+](=O)[O-])ccc1NC(=O)CSc1nc2ccccc2n1-c1ccccc1 | . | . | -
COc1ccc(C(=O)Nc2ccc(Cl)c(S(=O)(=O)Nc3ccccc3OC)c2)cc1 | - | . | 9.2
Cn1cc(Br)c(C(=O)NNC(=O)c2ccc(Br)cc2)n1 | - | . | 7.6
CC(/C=N/N1CCN(c2ccccc2)CC1)=C\c1ccccc1 | - | . | -
CC1CCCCC12NC(=O)N(CC(=O)Nc1ccc(N3CCOCC3)cc1)C2=O (centres undefined) | - | . | -
Cc1ccc(Cl)cc1N1CCN(C(=O)Cc2ccc(-n3c(=O)[nH]c4ccsc4c3=O)cc2)CC1 | - | . | 9.7
Oc1ccccc1-c1cc(-c2ccccc2)no1 | . | . | -
SMILES | Phagocyt inh | MRP reversal | MRP-1 activ
Cc1ccc(S(=O)(=O)N2CCN(Cc3ccccc3)CC2)c(C)c1N(C)S(=O)(=O)c1ccccc1 | - | . | -
O=S(=O)(NCc1ccco1)c1ccc(Cl)nc1 | - | . | -
CC1(C)CC(=O)c2c(O)cc(OCc3ccc(Br)cc3)cc2O1 | - | - | -
O=[N+]([O-])c1ccc(O)c(N=Cc2sc3ccccc3c2O)c1 | - | . | 5.5
COC(=O)c1ccccc1NC(=O)c1cccs1 | - | 56.1 | -
COCC(=O)n1nc(NCc2ccc(OC)cc2)nc1NCc1ccc(OC)cc1 | - | - | -
[N-]=[N+]=CC(=O)CC(c1ccccc1)N1C(=O)c2ccccc2C1=O (centres undefined) | - | - | -
O=C(CSCc1ccc(Cl)cc1)Nc1nccs1 | . | - | -
O=C(OC(C(=O)Nc1cccc(C(F)(F)F)c1)c1ccccc1)C1CCCCC1 (centres undefined) | - | . | -
CCN(CC)S(=O)(=O)c1cccc(NC(=O)CCSc2ccc(Cl)cc2)c1 | . | . | 5.5
CC(=O)NC(Cc1ccc(C)cc1)C(=O)NC1CCN(c2ncccc2[N+](=O)[O-])CC1 (centres undefined) | - | . | -
CCOC(=O)c1sc(Nc2nc3cc4c(cc3s2)OCO4)cc1C | . | . | 4.7
O=C(Nc1ccc(CCC(=O)N2CCCC2)cc1)c1ncn[nH]1 | - | - | -
Cn1nnc(NC(=O)COc2ccc(C3CCCCC3)cc2)n1 | - | - | 5.3
Cc1ccc(CNC(=O)c2sc3nc4c(c(C(F)(F)F)c3c2N)CCC4)cc1 | - | . | 4.8
Cc1c(NC(=O)c2ccccc2NS(=O)(=O)c2ccc(Br)cc2)c(=O)n(-c2ccccc2)n1C | - | - | 5.3
O=C(N/N=C/c1ccccc1[N+](=O)[O-])c1ccc(COc2ccccc2-c2ccccc2)cc1 | - | . | 7.3
COc1ccc(CNc2nc(NCc3ccc(OC)cc3)n(S(C)(=O)=O)n2)cc1 | - | - | 5.1
CNc1nc(SCC(=O)OC)nc(N2CCOCC2)n1 | 74.2[artifact] | - | -
CCN(CC)C(=O)c1sc(NC(=O)c2ccncc2)c(C(=O)OC)c1C | - | . | -
Cn1nc([N+](=O)[O-])nc1Oc1ccc(C(C)(C)C)cc1 | - | . | -
CCOC(=O)c1c(-c2cccs2)csc1NC(=O)CSc1ncn[nH]1 | - | - | 6.0
CCCn1cnc2c(sc3nc4c(cc32)CSC(C)(C)C4)c1=O | - | . | -
CC(C)(C)C1CCc2c(sc(NC(=O)c3cccs3)c2C(=O)N2CCCCC2)C1 (centres undefined) | - | - | 5.0
